Screening results as filed in PubChem BioAssay.
The entries come from a sample that favours hits as a whole.
ERK EGF block = blocks ERK signaling stimulated by EGF; Potency, µM (doses to about 11.5 µM), without a hit: at the highest dose activity change, negative = inhibition, hits mostly inhibitors; 0.41% of 130,000 active; HEK293-V1b, EGF-stimulated phospho-ERK AlphaScreen;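 further: potency means the concentration at half of the fitted maximal effect; plate controls were stimulated vehicle wells for no effect and unstimulated vehicle basal for full effect; nearly all actives have a fitted effect of over 55% in size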
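HEK293 cells stably expressing V1b receptor, serum-reduced (1% FBS) overnight, pretreated 30 min with compound, then stimulated 5 min with 25 nM EGF; phospho-ERK detected by AlphaScreen SureFire. AC50 from Hill fits, normalized to DMSO and EGF.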
ERK pERK EGF = reduces EGF-stimulated ERK phosphorylation in HEK293 cells; shares compounds with ERK EGF block; HEK293 EGF-stimulated ERK phosphorylation, AlphaScreen; Potency, µM (series often up to 57.5 µM), for inactives: at the highest dose activity change, negative = inhibition, actives largely listed as inhibitors; 60% of 60 active; AID 1725
c-Raf inh = c-Raf inhibition, ERK pathway follow-up; 70 tested, under 10 active; shares compounds with ERK EGF block; c-Raf kinase inhibition, homogeneous biochemical assay; AID 1728; activity change, negative = inhibition, % at 76.9 µM
MEK inh = blocks human MEK1 kinase activity in ERK pathway follow-up; shares compounds with ERK EGF block; homogeneous MEK kinase activity assay, ERK pathway; Potency, µM (highest dose often 76.9 µM), for inactives: top-dose activity change, negative = inhibition, hits mostly inhibitors; 70 tested, under 10 active; AID 1732
Target sequence (Q02750 whole entry, looked up): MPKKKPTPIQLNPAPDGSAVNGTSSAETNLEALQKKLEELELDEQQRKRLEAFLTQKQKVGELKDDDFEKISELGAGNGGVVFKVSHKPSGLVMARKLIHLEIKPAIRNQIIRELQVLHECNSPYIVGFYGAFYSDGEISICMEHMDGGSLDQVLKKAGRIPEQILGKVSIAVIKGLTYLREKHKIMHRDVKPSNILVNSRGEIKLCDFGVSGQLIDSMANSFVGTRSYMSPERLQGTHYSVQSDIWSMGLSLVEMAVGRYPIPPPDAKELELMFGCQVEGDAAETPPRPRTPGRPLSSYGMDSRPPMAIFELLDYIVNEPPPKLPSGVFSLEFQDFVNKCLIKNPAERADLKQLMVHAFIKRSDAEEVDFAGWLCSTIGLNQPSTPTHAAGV
* = called active by the depositor; ? = inconclusive; nt = not tested or not shown; [ ] = dose if it differs, or a comment. The call rests on the fitted dose curve; in most records, active means well fitted curve in the direction sought with a large enough effect; inconclusive means small, poorly fitted or top-dose-only effect, or another doubt; inactive means no such curve, though single readings can be large; an effect the other way counts as inactive or inconclusive.

SMILES	ERK EGF block	others
COc1ccc(-c2nc3cnc(N(C)C)nc3n(CCc3ccccc3)c2=O)cc1	?	ERK pERK EGF=?;c-Raf inh=1;MEK inh=-4%
CC(C)(C)OC(=O)NCCCCC1=CC2=CC(=O)C(C)(OC(=O)CCc3ccccc3)C(=O)C2=CO1 (stereo unspecified)	-6%
O=[N+]([O-])c1cccc(Nc2nc(Cl)nc(Cl)n2)c1	-10%
Cn1c(=O)c2c(Nc3ccc(F)cc3)cc(=O)n(-c3ccccc3)c2n(C)c1=O	2%[57.5 µM]
CC(=O)C1(C)CC2(CC(C)(C)OC2=O)C(=O)O1 (stereo unspecified)	0%
COc1ccc2c(c1)C(=O)[C@@H](OC(=O)NS(=O)(=O)c1ccc(C)cc1)[C@H](c1ccc(OC)c(Br)c1)O2	-7%
CN[C@H]1CCc2cc(OC)c(OC)c(OC)c2-c2ccc(N[C@@H]3CCCCNC3=O)c(=O)cc21	-24%
CCOC(=O)c1nc(C)n(-c2cc(OC)c(Cl)cc2Cl)n1	-2%
Cc1cccc(Nc2nc3ccccc3n3nnnc23)c1	-4%
O=C(c1ccco1)N1CCC2(CCCN(c3ncccn3)C2)CC1	10%
C[C@H](O)CO[C@H]1[C@H]2O[C@H]3[C@H](O)[C@@H](O)[C@@H](O[C@H]4[C@H](O)[C@@H](O)[C@@H](O[C@H]5[C@H](O)[C@@H](O)[C@@H](O[C@H]6[C@H](O)[C@@H](OC[C@H](C)O)[C@@H](O[C@H]7[C@H](O)[C@@H](OC[C@H](C)O)[C@@H](O[C@H]8[C@H](O)[C@@H](O)[C@@H](O[C@@H]([C@@H]1O)[C@@H](CO)O2)O[C@@H]8CO)O[C@@H]7CO)O[C@@H]6CO)O[C@@H]5CO)O[C@@H]4CO)O[C@@H]3CO	9%
CCCCC[C@H](O)/C=C\[C@@H]1[C@H](O)CC(=O)[C@@H]1CCCCCCC(=O)O	-6%[25.7 µM]
COc1ccc(C(=O)OC(COc2ccccc2)Cn2ccnc2)cc1 (stereo unspecified)	7.1µM*	ERK pERK EGF=14µM*;c-Raf inh=-8;MEK inh=-15%
c1ccc(Nc2ncnc3ccc(-c4cccnc4)cc23)cc1	2.5µM*	ERK pERK EGF=3.5µM*;c-Raf inh=?;MEK inh=0%
C[C@]12C[C@@](C)(C=C1/C=C/c1ccc(F)cc1)C(=O)C[C@H]2c1ccc(F)cc1	-7%
C=CCCCCCCCCCCCC(O)CC(O)CO (stereo unspecified) (tested in a mixture with another compound)	13%
Cc1ccc(N=Nc2c(C)[nH]n(-c3ccccc3)c2=O)c(C)c1	2%
CC(=O)OC1CC(OC(C)=O)[C@]2(C)C(CC(OC(C)=O)[C@]3(C)C2CC[C@@]2(C)C(c4ccoc4)OC(=O)C4O[C@]432)C1(C)C (stereo partly specified)	-6%
COCCN(CCOC)c1nc(C)nc2c1nc(-c1ccccc1)n2CCN1CCCC1	-9%
C=C[C@]1(C)CC(=O)[C@@]2(O)[C@@]3(C)C(O)CCC(C)(C)C3C(O)C(OC(C)=O)[C@@]2(C)O1 (stereo partly specified)	?	ERK pERK EGF=-16%;c-Raf inh=-4;MEK inh=-19%
O=C(NC[C@H]1CCCCN1)c1cc(OCC(F)(F)F)ccc1OCC(F)(F)F	-19%
N#CC(=C(/N)Sc1ccccc1N)/C(C#N)=C(/N)Sc1ccccc1N	0.89µM*	c-Raf inh=-2
N#CC(C#N)=C1C=CC=CN1/C(=C\c1ccco1)C(=O)c1ccc(Cl)cc1	10µM*	ERK pERK EGF=?;c-Raf inh=-15;MEK inh=-19%
COc1cc2c(cc1OC)C(c1c[nH]c3ccccc13)NCC2 (stereo unspecified)	-7%
C=CCC1(O)CCOc2ccccc21 (stereo unspecified)	-6%
SMILES	ERK EGF block	others
O=c1cc(-c2ccc(O)c(O)c2)oc2cc(O)cc(O)c12	-5%
N#C/C(=C(/N)Sc1ccc(N)cc1)c1ccccc1C(F)(F)F	0.89µM*	c-Raf inh=12;MEK inh=-16%
Cc1nn(-c2ccccc2)c(Cl)c1/C=C1\C(=O)N(C)C(=S)N1C	-1%
C[n+]1c(/C=C/c2ccc3c(c2)OCO3)ccc2ccccc21	-2%
C[C@@H](C[N+](C)(C)C)OC(N)=O	8%[25.7 µM]
Cn1c(=O)cc(Nc2ccccc2)c2c(=O)n(-c3ccccc3)c(=O)n(-c3ccccc3)c21	5µM*	ERK pERK EGF=10µM*;c-Raf inh=-5;MEK inh=-15%
O=c1cc(-c2ccc(O)cc2)oc2cccc(O)c12	-4%	ERK pERK EGF=-12%;c-Raf inh=?;MEK inh=-6%
CC(C)=CCn1cnc2c1C(NOCc1ccccc1)=NCN2	2%
CCOc1ccc(NC(=O)C2CCCN(C)C2)cc1 (stereo unspecified)	-5%[57.5 µM]
CCCCCC(CC(=O)O)C(=O)O (stereo unspecified)	23%
CC1(O)/C=C\C=C(\CO)C2CC(C)(C)C2(O)CC1 (stereo unspecified)	2%
CCCn1c(C)nc2c(NC3CCCCC3)nc(C)nc21	-11%
NCC1OC(n2cnc3c(=O)[nH]c(N)nc32)C(O)C1O (stereo unspecified)	13%
COC(=O)C1OC(=O)C2O[C@@]23[C@]2(C)C(OC(C)=O)CC4C(C)(C)C(=O)CC[C@]4(C)C2CC[C@@]13C (stereo partly specified)	12%
CSc1nnnn1-c1ccc(Cl)cc1	-7%
C=C(C)C1CC[C@]2(CO)CC[C@@]3(C)[C@H](CCC4[C@@]5(C)CCC(O)C(C)(C)C5CC[C@@]43C)C12 (stereo partly specified)	9%
COc1ccc(N=C2C(=Nc3ccc(OC)cc3)N(c3ccc(OC)cc3)C(=S)N2C)cc1	nt	ERK pERK EGF=7.9µM*;c-Raf inh=6;MEK inh=-13%
COc1ccc(C(=O)N2CCC3(CCN(C)CC3)CC2)cc1	1%
O=C(O)c1cccc2c(-c3ccccc3)c(-c3ccccc3)[nH]c12	8%[57.5 µM]
CC(=O)N1CCC2(CC1)CN(c1ccccn1)C2	0%
NCC1O[C@@H](O[C@@H]2C(O)[C@H](O[C@H]3OC(CO)C(O)C(N)C3O)[C@@H](N)C[C@H]2N)C(N)C(O)C1O (stereo partly specified)	3%
Cc1cccc(CNc2ncnc3ccc(-c4cccc(NS(C)(=O)=O)c4)cc23)c1	6.3µM*	ERK pERK EGF=11µM*;c-Raf inh=?;MEK inh=1%
